Laboratory results: PubChem BioAssay (NCATS)
Records with an inconclusive call do not appear. A call without a number means that no potency is given here. Values without a mark were called inactive. The source made the active and inactive calls. Calls come from the whole dose curve; as a rule, active = well fitted inhibition curve with a large enough effect; inconclusive = small, poorly fitted or top-dose-only effect; inactive = no such curve, though single readings can be large or run the other way. *1 amine or outer side, *2 acyl side, *3 side chain or, on linkers, in order; H or OH if unused. Where a SMILES comes first, the peptide text is derived from it. [ ]: non-standard residue; d: D form. X4 = CC(C)=CCc1cc(C(O)C(N[*:1])C(=O)[*:2])ccc1O

What was measured:
[1] = test system: Zika virus NS2B-NS3 protease (unlinked complex); assay: Primary screen GU Rhodamine qHTS for Zika virus inhibitors: Unlinked NS2B-NS3 protease assay (AID 1347159); note: nearly all actives have a fitted effect of over 60% in size
Method in brief: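 Percent inhibition derives from the 15-min fluorescence change (ex 480, em 540 nm), normalized to no-enzyme and no-inhibitor wells. Reactions contained 25 nM NS2B-NS3 complex and 1.5 microM substrate in 10 mM Tris-HCl pH 8.0.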

[2] = test system: Zika virus NS2B-NS3 protease (linked construct); assay: Primary screen NINDS Rhodamine qHTS for Zika virus inhibitors (AID 1347160); note: nearly all actives have a fitted effect of over 55% in size
Method in brief: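 In 10 mM Tris-HCl pH 8.0 containing 0.01% Tween 20, linked NS2B-NS3 protease (25 nM final) is exposed to test compounds for 15 min. Cleavage of 1.5 microM Rhodamine110 substrate is tracked by fluorescence over 15 min.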

| Compound | Potency [1] | Potency [2] |
| --- | --- | --- |
| CC12CCC3c4ccc(O)cc4CCC3C1CC(OC1OC(C(=O)O)C(O)C(O)C1O)C2O (stereo not drawn) | inactive | inactive |
| COc1c2ccoc2cc2oc(CO[C@@H]3O[C@H](CO)[C@@H](O)[C@H](O)[C@H]3O)cc(=O)c12 | inactive | inactive |
| CC1=CC(=O)C(=C(C)C)CC2C1CCC2(C)O (stereo not drawn) | inactive | inactive |
| CC(=O)NC1=NN(C(C)=O)C(C)(c2ccccc2)S1 (stereo not drawn) | inactive | inactive |
| N#Cc1ccc(-c2cnc3[nH]cc(NC(=O)c4cccnc4)c3c2)cc1 | inactive | inactive |
| C[C@@H]1O[C@@H](O[C@H]2[C@@H](OC(=O)[C@]34CCC(C)(C)CC3C3=CCC5[C@@]6(C)C[C@H](O)[C@H](O[C@@H]7O[C@H](C(=O)O)[C@@H](O)[C@H](O)[C@H]7O)[C@@](C)(C(=O)O)C6CC[C@@]5(C)[C@]3(C)CC4)OC[C@H](O)[C@@H]2O)[C@H](O)[C@H](O)[C@H]1O[C@@H]1OC[C@@H](O)[C@H](O)[C@H]1O (stereo partly drawn) | inactive | inactive |
| CC(C)O[C@@H]1O[C@H](CO)[C@@H](O)[C@H](O)[C@H]1O | inactive | inactive |
| CC1CCC2C(C)(C)[C@@H](O)CC[C@]2(C)C12Cc1c(O)cc3c(c1O2)CN(C(CCC(=O)O)C(=O)O)C3=O (stereo partly drawn) | inactive | inactive |
| C[C@@H]1C[C@@H](O)[C@@]23CO[C@@H](O)[C@@H]2CCC[C@@H]3[C@@]12C[C@@H](c1ccoc1)OC2=O | inactive | inactive |
| COc1ccc2[nH]c3c(-c4cccc5ccccc45)nccc3c2c1 | inactive | inactive |
| CC12CCC(C(OC3OC(COC4OCC(O)(CO)C4O)C(O)C(O)C3O)C1)C(C)(C)O2 (stereo not drawn) | inactive | inactive |
| COc1cc2c(cc1OC)N1C(=O)C[C@]34C=CCN5CC[C@@H]2[C@@H](CC3)[C@]514 | inactive | inactive |
| Cc1cc(C)c(Nc2ccnc(Nc3ccc(C#N)cc3)n2)c(C)c1 | inactive | inactive |
| CN1CCc2nc(C(=O)N[C@@H]3C[C@@H](C(=O)N(C)C)CC[C@@H]3NC(=O)C(=O)Nc3ccc(Cl)cn3)sc2C1 | inactive | inactive |
| C=C1C[C@]23C[C@H]1CC[C@H]2[C@@]1(C)CCC[C@@]2(C)C(=O)O[C@@H]([C@@H]3O)[C@@H]12 | inactive | inactive |
| C=C(C)C1CCC2(C(=O)O[C@@H]3O[C@H](CO[C@@H]4O[C@H](CO)[C@@H](O)[C@H](O)[C@H]4O)[C@@H](O)[C@H](O[C@@H]4O[C@@H](C)[C@H](O)[C@@H](O)[C@H]4O)[C@H]3O)CCC3(C(=O)O)C(CCC4C5(C)CCC(O)C(C)(C)C5CCC43C)C12 (stereo partly drawn) | inactive | inactive |
| CC(C)=CCc1cc(C(O)C2NC(=O)CNC(=O)C(Cc3c[nH]c4ccccc34)NC(=O)C3CCCN3C(=O)CNC(=O)C(C(C)C)NC(=O)CNC2=O)ccc1O (stereo not drawn) (cyclo(G[X4]GVGPW); configuration not given here) | inactive | inactive |
| C[C@@H]1COCCN1c1cc(C2(S(C)(=O)=O)CC2)nc(-c2cccc3[nH]ccc23)n1 | inactive | inactive |
| Cc1cc(O)c(-c2ccc([C@@H](C)CN(C)C)cc2)c2c1[nH]c(=O)c1sccc12 | inactive | inactive |
| CS(=O)(=O)N1CCC(NC(=O)c2[nH]ncc2NC(=O)c2c(Cl)cccc2Cl)CC1 | inactive | inactive |
| CN=C(N)NCCCCC/C=C(/C)CC(C)C1OC(=O)C(C)C(O)/C=C/C(C)C(O)CC(O)C(C)C(O)CCC(C)C(O)CC2(O)OC(CC(OC(=O)CC(=O)O)CC(O)CC(O)C(C)C(O)/C(C)=C/CCC1C)CC(O)C2O (stereo not drawn) | inactive | inactive |
| C=C1CC[C@H]2[C@@](C)(CCC(O)[C@@]2(C)CO)[C@@H]1CCC1=CCOC1=O (stereo partly drawn) | inactive | inactive |
| C[C@@H]1CN(Cc2ccccc2)C[C@H]1c1nc2c(cnn2C2CCOCC2)c(=O)[nH]1 | inactive | inactive |
| O=C(Nc1ccc(-c2ccncc2)cc1)N[C@H](CO)c1ccccc1 | inactive | inactive |
| CC1CC(C(O)C(C)(C)O)OC2CC3(C)C4(C)CCC5C(C)(C)C(=O)CCC5(C)C4CCC3(O)C12O (stereo not drawn) | inactive | inactive |
| Oc1ccc2nc(CN3CCC(Cc4ccccc4F)CC3)[nH]c2c1 | inactive | inactive |
| O=C(C(c1ccccc1)c1ccccc1)N1CCN(CC(O)COc2cccc3ncccc23)CC1 (stereo not drawn) | inactive | inactive |
| CC(C)=CCC/C(C)=C/CO[C@@H]1O[C@H](CO)[C@@H](O)[C@H](O)[C@H]1O | inactive | inactive |
| C[C@@H]1C(=O)OC[C@H]2C(C(=O)O)=C[C@@H]3CC(C)(C)C[C@]312 | inactive | inactive |
